High-throughput results: PubChem, Broad Institute
Hits are enriched below; roughly 3.3% of the tested compounds scored in any of these assays.
GSIS activator: GLuc luminescence reporter in INS-1E cells, primary screen for activators of glucose-dependent secretion of insulin; activation, % at 16.6 µM; INS-1E GLuc reporter insulin secretion, 2-3 h; 0.61% of 370,000 active;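 active means lowest replicate activation of at least 40%, so every replicate reaches that level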;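 further: 0% = median of neutral control wells and 100% = median of IBMX positive control wells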
FGF22 binding-1: binders of recombinant human FGF22 by thermal shift. 1.5% of 340,000 active. AID 651658. Q9HCT0. SYPRO orange fluorescence; percent of sucrose octasulfate shift, DMSO zero. activity (Tm shift, normalised), % at 9.99 µM;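 active means mean Tm shift, scaled 0 neutral to 100 positive control, at about 1.3% or above, every replicate too, limit read from the data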
Target sequence (Q9HCT0 whole entry, looked up): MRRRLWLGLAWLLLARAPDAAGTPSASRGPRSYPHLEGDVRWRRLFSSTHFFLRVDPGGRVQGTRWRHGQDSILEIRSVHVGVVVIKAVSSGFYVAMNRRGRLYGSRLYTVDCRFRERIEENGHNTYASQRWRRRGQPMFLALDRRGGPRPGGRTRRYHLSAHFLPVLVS
ERAP1 HTS inh: inhibitors of human ERAP1 aminopeptidase. 0.15% of 340,000 active. inhibition, % at 10.7 µM. Q9NZ08. recombinant ERAP1, Leu-AMC fluorescence, 60 min. AID 652197;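 active means mean replicate inhibition of at least 30%, or all replicates individually reaching that 30% level; inactive means mean below 30% and not every replicate reaching it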;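 further: 0% = neutral control wells and 100% = L-leucinethiol positive control wells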
CASP6 VEID inh: blocks human caspase-6 cleavage activity. purified caspase-6, Z-VEID-R110 cleavage fluorescence. inhibition, % at 12.5 µM. 0.53% of 350,000 active. AID 686996;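 active means mean inhibition across replicates at least about 35%, with every replicate also reaching that limit, limit read from the data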;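 further: 0% = median of neutral control wells and 100% = no fluorescence left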
SIRT5 block: sirtuin-5 (human) deacylase inhibition; Q9NXA8; Purified SirT5, succinyl-peptide AMC, trypsin-coupled fluorescence; inhibition, % at 15 µM; 1.1% of 330,000 active; AID 652115; in the data active means inhibition above about 15%
Target sequence (Q9NXA8 whole entry, looked up): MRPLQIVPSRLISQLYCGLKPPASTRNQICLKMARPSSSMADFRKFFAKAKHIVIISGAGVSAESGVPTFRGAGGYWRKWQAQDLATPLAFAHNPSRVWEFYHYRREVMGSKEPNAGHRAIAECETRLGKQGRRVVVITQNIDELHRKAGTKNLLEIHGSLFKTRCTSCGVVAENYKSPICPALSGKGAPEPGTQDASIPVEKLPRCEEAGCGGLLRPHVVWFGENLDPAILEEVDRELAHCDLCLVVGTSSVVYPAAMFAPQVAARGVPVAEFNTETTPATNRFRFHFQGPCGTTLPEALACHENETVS
FGF22 binding-2: binders of human FGF22 by thermal shift; 2% of 1,000 active; recombinant FGF22 thermal shift, SYPRO orange fluorescence; shares compounds with FGF22 binding-1; thermal shift activity, °C (ΔTm) at 38 µM; AID 720646;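 active means fitted rise in melting shift crosses a set limit at or below the top valid dose tested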
FGF22 TSA DP: FGF22 (human) binding by thermal shift; shares compounds with FGF22 binding-1; Thermal shift assay, SYPRO orange, melting temperature shift; Tm shift (activity), % at 38 µM; 50 tested, under 10 active;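 active means compounds whose fitted dose curve of melting temperature shift rises past a set threshold within the tested doses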
SYPRO no-protein: shows thermal shift signal without protein, FGF22 counter-screen | shares compounds with FGF22 binding-1 | compound-only SYPRO orange thermal shift counter-screen, no protein | AC50, µM (highest dose often 38 µM) | 2% of 1,000 active;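 active means rising signal whose fitted curve reaches the 0.54 level within the top valid dose, showing a melting point, actives reach about 13 µM in these data; inactive means the rest, including activity in the opposite direction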; further: value is where the raw curve crosses a fixed level and not half-maximal
* = called active by the depositor; ! = not confirmed by another sample; [ ] = dose if it differs, or a comment.

`O=C(N[C@@H]1C=C[C@H](CC(=O)N2CCCCC2)O[C@@H]1CO)c1cccc(F)c1` gave GSIS activator 1, FGF22 binding-1 1.3*, ERAP1 HTS inh 1, CASP6 VEID inh -2, SIRT5 block -1, FGF22 binding-2 -0.043 and SYPRO no-protein inactive.
Screening COCCN(C[C@H]1[C@H](c2ccccc2)[C@H](CO)N1C(C)=O)C(=O)c1ccncc1 returned GSIS activator 0, FGF22 binding-1 0, ERAP1 HTS inh -3, CASP6 VEID inh -1 and SIRT5 block 3.
For COCCNC(=O)[C@H]1[C@H](CO)[C@H]2Cn3c(ccc(-c4ccc(F)cc4)c3=O)[C@@H]1N2C(=O)NC(C)C the results were GSIS activator 1, FGF22 binding-1 14*, ERAP1 HTS inh -3, CASP6 VEID inh 0, SIRT5 block -39, FGF22 binding-2 0.26[42 µM] and SYPRO no-protein inactive.
`COCCNc1nc(NCc2cccc(OC)c2)c2sccc2n1` gave GSIS activator -7, FGF22 binding-1 0, ERAP1 HTS inh -2, CASP6 VEID inh 0 and SIRT5 block 1.
Cc1ccc(S(=O)(=O)N[C@H]2CC[C@H](CCNC(=O)C3CCOCC3)O[C@H]2CO)cc1 was read as GSIS activator 3, FGF22 binding-1 2.0*, ERAP1 HTS inh 3, CASP6 VEID inh -6, SIRT5 block 0, FGF22 binding-2 0.44[42 µM] and SYPRO no-protein inactive.
COCC(=O)N1[C@H](CO)[C@H]2c3ccccc3NC[C@H]21 was read as GSIS activator 11, FGF22 binding-1 15*, ERAP1 HTS inh 0, CASP6 VEID inh 0, SIRT5 block 0, FGF22 binding-2 0.036 and SYPRO no-protein inactive.
`COc1ccc(Cc2nnc(NS(=O)(=O)c3ccccc3)s2)cc1` gave GSIS activator 32, FGF22 binding-1 26*, ERAP1 HTS inh 9, CASP6 VEID inh 4, SIRT5 block -4, FGF22 binding-2 0.06 and SYPRO no-protein inactive.
Screening CO[C@@H]1CN(C)C(=O)c2cc(NC(C)=O)ccc2OC[C@H](C)N(C(=O)Cc2ccccn2)C[C@H]1C returned GSIS activator -2, FGF22 binding-1 0, ERAP1 HTS inh -1, CASP6 VEID inh -2 and SIRT5 block -3.
C[C@@H]1CCCCO[C@H](CN(C)Cc2ccc(Cl)c(Cl)c2)[C@@H](C)CN([C@@H](C)CO)C(=O)c2cc(NC(=O)Nc3cccc4ccccc34)ccc2O1 was read as GSIS activator 4, FGF22 binding-1 -1, ERAP1 HTS inh -1, CASP6 VEID inh 0 and SIRT5 block 2.
`C[C@H]1CN([C@@H](C)CO)C(=O)c2cc(C#CC3CC3)cnc2O[C@H]1CN(C)C(=O)c1ccncc1` gave GSIS activator 2.
COc1cccc(C(=O)Nc2ccc3c(c2)C(=O)N(C)C[C@@H](OC)[C@H](C)CN(CCc2ccccc2)[C@@H](C)CO3)c1 was read as GSIS activator -49, FGF22 binding-1 0 and SIRT5 block 11.
CCC(=O)Nc1ccc2c(c1)OC[C@@H](C)N(C(=O)Cc1cccnc1)C[C@@H](C)[C@H](OC)CN(C)C2=O was read as GSIS activator 14, FGF22 binding-1 0, ERAP1 HTS inh 0, CASP6 VEID inh 2 and SIRT5 block -6.
For CCCN(C)C[C@H]1Oc2cc(C#Cc3ccc(F)cc3)ccc2S(=O)(=O)N([C@H](C)CO)C[C@@H]1C the results were GSIS activator 4, FGF22 binding-1 1.7*!, ERAP1 HTS inh -2, CASP6 VEID inh -2, SIRT5 block 15*!, FGF22 binding-2 -0.19 and SYPRO no-protein inactive.
`O=C(C1CC1)N1[C@H](CO)[C@H]2c3ccccc3N(S(=O)(=O)c3ccccc3)C[C@H]21` gave GSIS activator 2, FGF22 binding-1 2.0*, ERAP1 HTS inh 0, CASP6 VEID inh -1, SIRT5 block 0, FGF22 binding-2 0.009 and SYPRO no-protein inactive.
`CCCC#Cc1ccc2c(c1)O[C@@H](CN(C)C(=O)Nc1ccc(OC)cc1)[C@@H](C)CN([C@H](C)CO)S2(=O)=O` gave GSIS activator -14, FGF22 binding-1 1, ERAP1 HTS inh 0, CASP6 VEID inh -1 and SIRT5 block 6.
Screening COc1cccc(CNC(=O)C2(C)CCCCN2C)c1 (centres undefined) returned FGF22 binding-1 2.6*, ERAP1 HTS inh -5, CASP6 VEID inh -5, SIRT5 block 2, FGF22 binding-2 -0.1 and SYPRO no-protein inactive.
CCOC(=O)CC1=NN(c2ccccc2)C(=O)C1 was read as GSIS activator -10, FGF22 binding-1 0, ERAP1 HTS inh 3, CASP6 VEID inh 3 and SIRT5 block -3.
For COc1cccc(CN(CC(=O)NCC2CCCO2)C(=O)CNS(=O)(=O)c2ccccc2)c1 (centres undefined) the results were GSIS activator 12, FGF22 binding-1 0, ERAP1 HTS inh 1, CASP6 VEID inh -4 and SIRT5 block -5.
For Cc1ccc(-c2n[nH]c(=S)n2/N=C/c2c(C)[nH]n(-c3ccccc3)c2=O)cc1 the results were GSIS activator -5, FGF22 binding-1 2.7*, ERAP1 HTS inh 0, CASP6 VEID inh -4, SIRT5 block 3, FGF22 binding-2 -0.001 and SYPRO no-protein inactive.
`O=C(C[C@@H]1C=C[C@H](NC(=O)c2ccccn2)[C@H](CO)O1)NCc1cccc(F)c1` gave GSIS activator 0, FGF22 binding-1 0, ERAP1 HTS inh -5, CASP6 VEID inh -3 and SIRT5 block 0.
Screening CCCn1c(O)c(N=NC(=O)CNC(=O)c2cccnc2)c2ccccc21 returned GSIS activator 10, FGF22 binding-1 0, ERAP1 HTS inh 1, CASP6 VEID inh 2 and SIRT5 block 3.
Screening CSc1ccc(C(=O)NCC2CCN(C(=O)C(=O)c3cc4ccccc4o3)CC2)cc1 returned GSIS activator -12, FGF22 binding-1 1.5*, ERAP1 HTS inh 3, CASP6 VEID inh 0, FGF22 binding-2 -0.037 and SYPRO no-protein inactive.
`C[C@H](CO)N1C[C@H](C)[C@@H](CN(C)C)Oc2ccc(NC(=O)CCC(F)(F)F)cc2C1=O` gave GSIS activator 19, FGF22 binding-1 0, ERAP1 HTS inh -3, CASP6 VEID inh 3 and SIRT5 block -2.
Screening COC(=O)C[C@H]1C[C@H]2c3cc(NC(=O)Nc4ccc(OC)cc4)ccc3O[C@H]2[C@@H](CO)O1 returned GSIS activator 13.
`NC(=O)c1cccnc1Nc1ccccc1F` gave GSIS activator 2, FGF22 binding-1 1.4*, ERAP1 HTS inh -4, CASP6 VEID inh -1, SIRT5 block 0, FGF22 binding-2 0.11 and SYPRO no-protein inactive.
